Test systems include HCT-15 colon; HT29 colon; SNB-75 CNS; U251 CNS; PC-3 prostate; SK-MEL-5 melanoma; UACC-62 melanoma; LOX IMVI melanoma; SK-MEL-28 melanoma; UO-31 renal; ACHN renal; CAKI-1 renal; A498 renal; CCRF-CEM leukemia; MOLT-4 leukemia; SNB-19 CNS; SK-MEL-2 melanoma; SN12C renal; EKVX NSCLC; TK-10 renal.
What all share (assay): NCI-60 one-dose screen, 48 h (100 = growth as untreated, 0 = no growth, -100 = all killed)
Conditions in all cases: 10 µM unless noted

About 83,000 compounds went through this panel and 20% of them were active in at least one assay; those are over-represented in the sample as a whole.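 Each cell line was grown in a 96-well plate and treated with one concentration of compound for 48 hours. Values below 10 were considered active.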 A number with no mark means an inactive call. The source made the active and inactive calls.

For `CC(C)(C)[Si](C)(C)OC1[C@@H](COC(N)=O)O[C@@H](n2cnc3c(N)ncnc32)[C@H]1O[Si](C)(C)C(C)(C)C` (some centres undefined), the growth with HCT-15 colon was 88%; in the assay with HT29 colon, 93.6%; in the assay with SNB-75 CNS, 99.4%; in the assay with U251 CNS it was 82.7%; in the assay with PC-3 prostate it was 18.4%; in the assay on SK-MEL-5 melanoma it was 96.9%. Also, the growth in the assay with UACC-62 melanoma is 85.5%; in the assay with LOX IMVI melanoma, 98.2%; in the assay with SK-MEL-28 melanoma it was 98.3%; in the assay with UO-31 renal, 51.9%; with ACHN renal, 89.1%; with CAKI-1 renal, 91.9%. Also, the growth was 106% in the assay with A498 renal, 50.3% in the assay on CCRF-CEM leukemia and -40.1% (active) with MOLT-4 leukemia.

Take `COC(=O)[C@H]1CCCN1C(=O)[C@H]1CCCN1C(=O)[C@@H](Cc1c[nH]c2ccccc12)NC(=S)Nc1cc(C(F)(F)F)cc(C(F)(F)F)c1`: the growth in the assay with HCT-15 colon was 55.5%; with HT29 colon, 39%; with SNB-75 CNS, 40.3%; in the assay with SNB-19 CNS, 36.8%; with PC-3 prostate, 34%; with UACC-62 melanoma, 58.7%. In addition, the growth with LOX IMVI melanoma is 44.2%; in the assay with SK-MEL-28 melanoma, 53%; in the assay on SK-MEL-2 melanoma, 93.2%; with SN12C renal it was 43.2%; in the assay with UO-31 renal, 41.1%; in the assay on ACHN renal it was 44.3%. Further, the growth in the assay with CAKI-1 renal is 28.5%; in the assay with A498 renal it was 56%; with CCRF-CEM leukemia, 36%; with MOLT-4 leukemia it was 21.2%.

For `COc1cc(C(=O)/C=C/c2c(-c3cccs3)nc3sccn23)cc(OC)c1OC`, the growth with HCT-15 colon was -36.7% (active); in the assay on HT29 colon, -13.8% (active); in the assay with SNB-75 CNS, -27.7% (active); in the assay on U251 CNS, 0.929% (active); with PC-3 prostate it was 7.06% (active); in the assay with SK-MEL-5 melanoma, -37.9% (active). In addition, the growth with UACC-62 melanoma was -56.4% (active); in the assay with LOX IMVI melanoma, -68.5% (active); with SK-MEL-28 melanoma, 16.5%; in the assay on SK-MEL-2 melanoma, -3.21% (active); with EKVX NSCLC, 3.45% (active); in the assay on SN12C renal, 4.03% (active). The growth in the assay with UO-31 renal was 10.2%; in the assay on TK-10 renal it was 3.46% (active); in the assay on ACHN renal, 12.4%; in the assay on CAKI-1 renal, -29% (active); with A498 renal it was -26.3% (active); in the assay with MOLT-4 leukemia, -1.21% (active).

With `O=C1/C(=C/c2ccc(Cl)cc2)CN(Cc2cn(CCCNc3ccnc4cc(Cl)ccc34)nn2)C/C1=C\c1ccc(Cl)cc1`, the growth with HCT-15 colon is -74.2% (active); in the assay on HT29 colon, -69.6% (active); with SNB-75 CNS, -4.46% (active); with SNB-19 CNS it was -79.6% (active); in the assay on SK-MEL-5 melanoma, -86.2% (active); with LOX IMVI melanoma it was -86.2% (active). Besides, the growth in the assay with SK-MEL-28 melanoma was -82.6% (active); in the assay on SK-MEL-2 melanoma, -35.2% (active); in the assay on SN12C renal, -80.2% (active); in the assay on UO-31 renal it was -98% (active); in the assay on TK-10 renal, -56.6% (active); with ACHN renal, -99.3% (active). Besides, the growth is -20.4% (active) in the assay on CAKI-1 renal, -61.3% (active) in the assay on A498 renal, -31.2% (active) in the assay on CCRF-CEM leukemia and -16.7% (active) in the assay with MOLT-4 leukemia.

With `O=C(Nc1ccc(Cl)c(Cl)c1)NC(CO)(CO)CO`, the growth in the assay on HCT-15 colon is 94.9%; in the assay on HT29 colon, 100%; in the assay on SNB-75 CNS, 79.3%; in the assay on SNB-19 CNS it was 101%; with SK-MEL-5 melanoma, 99.3%; with UACC-62 melanoma, 113%. Also, the growth in the assay with LOX IMVI melanoma was 95.2%; in the assay with SK-MEL-28 melanoma, 107%; in the assay with SK-MEL-2 melanoma, 100%; in the assay on SN12C renal, 102%; in the assay with UO-31 renal, 73.9%; with ACHN renal it was 97.7%. Moreover, the growth was 91% in the assay on CAKI-1 renal, 83.8% in the assay on A498 renal, 93.3% in the assay with CCRF-CEM leukemia and 98.3% with MOLT-4 leukemia.

In the case of `C[C@@H](Oc1cc(-c2cnn(C3CC4(CCNCC4)C3)c2)cnc1N)c1c(F)ccc(Cl)c1Cl`, the growth with HCT-15 colon was 1.76% (active); with HT29 colon it was -56.6% (active); with SNB-75 CNS, -3.45% (active); in the assay on SNB-19 CNS, 61.6%; with PC-3 prostate it was 6.2% (active); in the assay on UACC-62 melanoma, -88.1% (active). Moreover, the growth was -85.8% (active) in the assay with LOX IMVI melanoma; -83.4% (active) in the assay on SK-MEL-28 melanoma; -65.5% (active) in the assay with SK-MEL-2 melanoma; 22% in the assay with SN12C renal; 13.8% with UO-31 renal; 28.2% in the assay on ACHN renal. The growth in the assay on CAKI-1 renal is 60.9%; in the assay on A498 renal, -6.38% (active); in the assay on MOLT-4 leukemia it was -33% (active).

On to `Cc1nc2cc(Nc3nc(N4CCOCC4)nc(N4CCN(C)CC4)n3)ccc2n1Cc1ccccc1`, for which the growth is 96% in the assay with HCT-15 colon; 109% with HT29 colon; 71.2% in the assay on SNB-75 CNS; 106% with SNB-19 CNS; 97.5% in the assay on SK-MEL-5 melanoma; 102% in the assay with UACC-62 melanoma. The growth in the assay with LOX IMVI melanoma is 97.2%; in the assay on SK-MEL-28 melanoma, 106%; with SK-MEL-2 melanoma, 106%; in the assay on UO-31 renal, 81.7%; with TK-10 renal it was 106%; with ACHN renal it was 96.6%. The growth was 93.3% in the assay with CAKI-1 renal, 92.4% in the assay on A498 renal, 96.2% with CCRF-CEM leukemia and 91.8% in the assay with MOLT-4 leukemia.

On to `CCOC(=O)c1sc(NC(=O)CN2CCC(Cc3ccccc3)CC2)nc1C`, for which the growth with HCT-15 colon was 92.9%; in the assay with HT29 colon, 79.8%; in the assay with SNB-75 CNS it was 109%; with SNB-19 CNS it was 104%; in the assay on UACC-62 melanoma, 114%; with LOX IMVI melanoma, 96.7%. The growth in the assay on SK-MEL-28 melanoma is 110%; in the assay on SK-MEL-2 melanoma, 133%; in the assay on UO-31 renal it was 80.4%; with TK-10 renal, 106%; in the assay with ACHN renal it was 107%; with CAKI-1 renal, 99.4%. The growth with A498 renal was 100%; in the assay with CCRF-CEM leukemia, 94.1%; in the assay with MOLT-4 leukemia, 84.3%.

Turning to `O=C1CC2c3cc(-c4cc5ccccc5o4)ccc3CCN2C(=O)N1c1ccccc1` (centres undefined), the growth in the assay with HCT-15 colon is 54.6%; in the assay with HT29 colon it was 85.7%; in the assay on SNB-75 CNS, 73.8%; in the assay on SNB-19 CNS, 89.6%; with SK-MEL-5 melanoma, 82.7%; in the assay on UACC-62 melanoma it was 81.1%. The growth with LOX IMVI melanoma is 94.4%; in the assay with SK-MEL-28 melanoma it was 99.8%; with SK-MEL-2 melanoma, 83%; in the assay on SN12C renal, 89.3%; with UO-31 renal, 58.8%; in the assay with TK-10 renal it was 78.5%. In addition, the growth with ACHN renal was 99.6%; with CAKI-1 renal it was 80.8%; with A498 renal, 82%; in the assay with CCRF-CEM leukemia, 68.2%; with MOLT-4 leukemia it was 64.1%.

The values above are taken from PubChem BioAssay (NCI).
